Laboratory results published in PubChem BioAssay (NCATS).
Inconclusive results are not listed. Calls of active or inactive are those of the source. The call rests on the fitted dose curve; in most records, active means well fitted inhibition curve with a large enough effect; inconclusive means small, poorly fitted or top-dose-only effect; inactive means no such curve, though single readings can be large or run the other way.

tested on: Zika virus NS2B-NS3 protease (unlinked complex); test: Primary screen GU Rhodamine qHTS for Zika virus inhibitors: Unlinked NS2B-NS3 protease assay (AID 1347159); conditions: Recombinant ZIKV NS2B-NS3 protease, Rhodamine110 substrate fluorescence; series mostly up to 107 µM; activity change, negative = inhibition: at the top concentration; further: nearly all actives have a fitted effect of over 60% in size
Outline: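 Percent inhibition derives from the 15-min fluorescence change (ex 480, em 540 nm), normalized to no-enzyme and no-inhibitor wells. Reactions contained 25 nM NS2B-NS3 complex and 1.5 microM substrate in 10 mM Tris-HCl pH 8.0.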
On the % scale 0 is the no-effect control and ±100 the full control effect.

| Compound | activity change, negative = inhibition |
| --- | --- |
| C[C@@H]1O[C@@H](O[C@H]2[C@H](OC(=O)[C@]34CCC(C)(C)C[C@H]3C3=CCC5[C@@]6(C)CC[C@H](O[C@@H]7O[C@H](C(=O)O)[C@@H](O)[C@H](O)[C@H]7O[C@@H]7O[C@H](CO)[C@H](O)[C@H](O)[C@H]7O)[C@@](C)(C=O)C6CC[C@@]5(C)[C@]3(C)C[C@H]4O)O[C@H](C)[C@H](O[C@@H]3O[C@H](C)[C@H](O)[C@H](O)[C@H]3O)[C@@H]2O)[C@H](O)[C@H](O)[C@H]1O[C@@H]1OC[C@@H](O)[C@H](O[C@@H]2O[C@H](CO)[C@@H](O)[C@H](O)[C@H]2O)[C@H]1O (some centres undefined) | 4.39% [at 19.1 µM] (inactive) |
| C[C@H](NC(c1cccc(C[P+](=O)O)c1)[C@H](C)O)c1ccc(Cl)c(Cl)c1 (some centres undefined) | 5.02% (inactive) |
| CC1(c2nc3c(C(N)=O)cccc3[nH]2)CCCN1 (centres undefined) | 47.9% (inactive) |
| COc1cccc(-c2cc(NCc3ccc4c(c3)OCO4)nc(N)n2)c1 | 64.8% (inactive) |
| CO[C@H]1C[C@@H]2CC[C@@H](C)[C@@](O)(O2)C(=O)C(=O)N2CCCC[C@H]2C(=O)O[C@H]([C@H](C)C[C@H]2CC[C@@H](OP(C)(C)=O)[C@H](OC)C2)CC(=O)[C@H](C)/C=C(\C)[C@@H](O)[C@@H](OC)C(=O)[C@H](C)C[C@H](C)/C=C/C=C/C=C/1C | 10.4% (inactive) |
| CCOc1cc2ncc(C#N)c(Nc3ccc(F)c(Cl)c3)c2cc1NC(=O)/C=C/CN(C)C | 24.9% (inactive) |
| C[C@H](O)[C@H](O)/C=C/c1cccc(O)c1CO | 7.66% (inactive) |
| C=C1C(=O)O[C@@H]2/C=C(\C)C(=O)/C=C/[C@](C)(O)C[C@@H](OC(=O)C(C)C)[C@@H]12 | 4.88% (inactive) |
| CCOc1cc(C)c(Cl)cc1S(=O)(=O)n1cnc2ccccc21 | -7.85% [at 57.1 µM] (inactive) |
